Among the data in the antibiotic and cytotoxicity screens of Wong et al. (2023) are cytotoxicity call values, retold here.

About 1,500 (3.8%) of roughly 39,000 compounds were called active. For the sample, actives were picked, then their nearest neighbours and some compounds at random.

In the test the test system is HSkMC (human skeletal muscle cells). In words: cytotoxicity call (relative viability < 0.9). The following applies: 10 µM.
For `C[C@@H]1CCCCO[C@H](CN(C)C(=O)Nc2ccc3c(c2)OCO3)[C@H](C)CN([C@H](C)CO)C(=O)c2cc(NS(=O)(=O)c3ccccc3)ccc2O1`, the cytotoxicity call is “inactive”.

For the compound `C[C@H]1CN([C@@H](C)CO)C(=O)c2cccc(NC(=O)Nc3ccc(C(F)(F)F)cc3)c2O[C@@H]1CN(C)S(=O)(=O)c1ccc(F)cc1`, the cytotoxicity call was “inactive”. On to `C[C@@H]1CN([C@H](C)CO)C(=O)c2cc(NC(=O)NC3CCCCC3)ccc2O[C@@H](C)CCCCO[C@@H]1CN(C)Cc1ccc(C(F)(F)F)cc1`, for which the cytotoxicity call is “inactive”. The result for `C[C@H](CO)N1C[C@H](C)[C@@H](CN(C)Cc2ccc(C(F)(F)F)cc2)OCc2ccccc2-c2c(n(C)c3ccccc23)C1=O` reads “inactive”. On to `C[C@@H]1CCCCO[C@@H](CN(C)C(=O)Nc2cccc3ccccc23)[C@H](C)CN([C@H](C)CO)C(=O)c2cc(NS(=O)(=O)c3cccs3)ccc2O1`, for which the cytotoxicity call is “inactive”. With `C[C@H](CO)N1C[C@H](C)[C@@H](CN(C)Cc2ccc(Oc3ccccc3)cc2)Oc2cc(-c3ccncc3)ccc2S1(=O)=O`, the cytotoxicity call is “inactive”. Regarding `COc1ccc(S(=O)(=O)Nc2ccc3c(c2)C(=O)N([C@H](C)CO)C[C@H](C)[C@@H](CN(C)Cc2ccc(C(F)(F)F)cc2)OCCCC[C@H](C)O3)cc1`, the cytotoxicity call is “inactive”. On to `C[C@@H]1CCCCO[C@H](CN(C)C(=O)Nc2cccc3ccccc23)[C@H](C)CN([C@H](C)CO)C(=O)c2cc(NS(=O)(=O)c3ccc(Cl)cc3)ccc2O1`, for which the cytotoxicity call is “inactive”. Then `CS(=O)(=O)Nc1ccc2c(c1)[C@H]1C[C@H](CC(=O)NCc3ccc(-c4ccccc4)cc3)O[C@H](CO)[C@H]1O2`, with “inactive”; and `C[C@@H]1CN([C@@H](C)CO)C(=O)Cc2cc(NC(=O)Cc3cn(C)c4ccccc34)ccc2O[C@H]1CN(C)Cc1ccc(-c2ccccc2)cc1`, with “inactive”; and `C[C@H]1CCCCO[C@@H](CN(C)C(=O)Nc2ccc(F)cc2)[C@@H](C)CN([C@@H](C)CO)C(=O)c2cc(NS(=O)(=O)c3cccs3)ccc2O1`, with “inactive”. Consider `C[C@@H]1CN([C@@H](C)CO)C(=O)Cc2cc(NC(=O)Cc3ccccc3)ccc2O[C@H]1CN(C)Cc1ccc(Cl)c(Cl)c1`, for which the cytotoxicity call was “inactive”. With `C[C@H]1CN([C@@H](C)CO)S(=O)(=O)c2ccc(C#Cc3ccncc3)cc2O[C@H]1CN(C)C(=O)Nc1ccc2c(c1)OCO2`, the cytotoxicity call is “inactive”. The result for `Cc1ccc(S(=O)(=O)N(C)C[C@H]2Oc3ccc(NC(=O)Nc4ccc(C(F)(F)F)cc4)cc3C(=O)N([C@H](C)CO)C[C@H]2C)cc1` reads “active”. With `Cc1c(CN2CCN(C(=O)[C@H](C)O)CC2)sc2c(N3CCOCC3)nc(-c3cnc(N)nc3)nc12`, the cytotoxicity call was “active”. The result for `COc1ccc(S(=O)(=O)N(C)C[C@@H]2Oc3ccc(NC(=O)Nc4cccc(C(F)(F)F)c4)cc3CC(=O)N([C@@H](C)CO)C[C@@H]2C)cc1Cl` reads “active”; that for `COCC(=O)N1CC(C)(C)c2cc(-c3csc(NC(=O)c4ccc(F)c(OC(F)(F)F)c4)n3)ccc21`, “inactive”; that for `CCCNC(=O)c1cc2c(c(-c3cccc(-c4cc5ccccc5o4)c3)n1)[C@H](CCO)N(C(=O)NC(C)C)C2`, “inactive”. The result for `C[C@H](CO)N1C[C@H](C)[C@H](CN(C)Cc2ccc(Cl)c(Cl)c2)OCc2ccccc2-c2c(n(C)c3ccccc23)C1=O` reads “inactive”. Then `C[C@@H]1CN([C@H](C)CO)C(=O)c2cccc(NC(=O)Nc3cccc4ccccc34)c2O[C@H]1CN(C)C(=O)Nc1ccccc1`, with “inactive”; and `C[C@@H]1CN([C@@H](C)CO)C(=O)c2cc(NC(=O)Nc3ccc(C(F)(F)F)cc3)ccc2O[C@@H]1CN(C)Cc1ccc(-c2ccccc2)cc1`, with “active”.

As to `C[C@H](CO)N1C[C@H](C)[C@@H](CN(C)Cc2ccc(Cl)c(Cl)c2)Oc2ccc(NS(=O)(=O)c3ccc(Cl)cc3)cc2CC1=O`, the cytotoxicity call was “inactive”. `CC[C@@]1(O)C(=O)OCc2c1cc1n(c2=O)Cc2c-1nc1cc(F)c(C)c3c1c2[C@@H](N)CC3`: the cytotoxicity call was “active”.

For `C[C@@H]1CN([C@H](C)CO)C(=O)Cc2cc(NC(=O)Nc3ccc(C(F)(F)F)cc3)ccc2O[C@@H]1CN(C)Cc1ccc2c(c1)OCO2`, the cytotoxicity call was “active”. Then `C[C@H]1CN([C@@H](C)CO)C(=O)Cc2cc(NS(=O)(=O)c3cn(C)cn3)ccc2O[C@@H]1CN(C)S(=O)(=O)c1ccc(Cl)cc1`, with “inactive”; and `C[C@@H]1CN([C@@H](C)CO)C(=O)c2cccc(NC(=O)NC3CCCCC3)c2O[C@H]1CN(C)Cc1ccc(Cl)c(Cl)c1`, with “inactive”; and `C[C@@H]1CN([C@@H](C)CO)C(=O)c2cc(NC(=O)CCC(F)(F)F)ccc2O[C@@H](C)CCCCO[C@H]1CN(C)C(=O)Nc1cccc2ccccc12`, with “active”. The result for `Cc1ccc(-c2c[nH]c(=S)[nH]2)cc1` reads “inactive”. The result for `C[C@H]1CCCCO[C@H](CN(C)Cc2ccc(Cl)c(Cl)c2)[C@@H](C)CN([C@@H](C)CO)C(=O)c2cc(NC(=O)Nc3ccccc3)ccc2O1` reads “inactive”.

Turning to `Cc1ccc(S(=O)(=O)Nc2ccc3c(c2)C(=O)N([C@@H](C)CO)C[C@H](C)[C@@H](CN(C)C(=O)NC2CCCCC2)OCCCC[C@H](C)O3)cc1`, the cytotoxicity call was “inactive”. In the case of `C[C@H](CO)N1C[C@H](C)[C@H](CN(C)Cc2ccc(Oc3ccccc3)cc2)Oc2cc(-c3ccncc3)ccc2S1(=O)=O`, the cytotoxicity call was “inactive”.

As to `COc1ccc(OCC(=O)NCC(=O)O)cc1`, the cytotoxicity call was “inactive”. Then `C[C@@H]1CCCCO[C@@H](CN(C)Cc2ccc3c(c2)OCO3)[C@@H](C)CN([C@H](C)CO)C(=O)c2cc(NS(=O)(=O)c3ccc(Cl)cc3)ccc2O1`, with “inactive”; and `CNC(=O)Nc1ccc(-c2nc(N3C[C@H]4CC[C@@H](C3)O4)c3cnn(C4CCC5(CC4)OCCO5)c3n2)cc1`, with “active”. Then `C[C@@H]1CCCCO[C@H](CN(C)C(=O)Nc2ccc(C(F)(F)F)cc2)[C@H](C)CN([C@H](C)CO)C(=O)c2cc(NS(=O)(=O)c3ccccc3)ccc2O1`, with “inactive”. Then `NCc1nncn1-c1ccc(F)cc1`, with “inactive”; and `C=CCOC(=O)[C@H]1[C@@H]2C(=O)O[C@@H](c3ccccc3)[C@@H](c3ccccc3)N2[C@@H](c2ccc(OCCOC(=O)[C@H]3C[C@H]4C(=O)N[C@@H](Cc5ccccc5)C(=O)N4[C@H]3c3cccc(OCCO)c3)cc2)[C@]12C(=O)Nc1ccc(I)cc12`, with “inactive”.

As to `COCC#Cc1cnc2c(c1)C(=O)N([C@@H](C)CO)C[C@@H](C)[C@@H](CN(C)C(C)=O)O2`, the cytotoxicity call is “inactive”. Then `C[C@@H]1CN([C@@H](C)CO)C(=O)c2cc(NC(=O)Nc3ccc(C(F)(F)F)cc3)ccc2O[C@@H]1CN(C)C(=O)Nc1ccc2c(c1)OCO2`, with “active”.
